Measured values as given in PubChem BioAssay AID1159580 (chemical genetic matrix, 2015).
About 2,000 (36%) of roughly 5,500 compounds were called active. Inconclusive results (about 18%) are left out. Rule as the data show it: active = normalized growth mostly below about 0.91 (no sharp cut-off); inconclusive = no clear call, values can overlap the other calls; inactive = mostly above about 0.92. Some of the results follow.

Test: chemical genetic growth profiling, strain panel (AID 1159580);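 also: tested at 20 µM; growth read once vehicle control cultures reached saturation at 30 °C; 1 = growth at the plate median or of vehicle wells; lower values mean less growth of the strain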
Conditions: growth OD
[1] = S. cerevisiae deletion strains, locus YAL013W, strain DEP1, hits give low values
[2] = S. cerevisiae deletion strains, locus YBR229C, strain ROT2, hits give low values
[3] = S. cerevisiae deletion strains, locus YCL061C, strain MRC1, hits give low values
[4] = S. cerevisiae deletion strains, locus YDL101C, strain DUN1, hits give low values
[5] = S. cerevisiae deletion strains, locus YDR150W, strain NUM1, hits give low values
[6] = S. cerevisiae deletion strains, locus YEL061C, strain CIN8, hits give low values
[7] = S. cerevisiae deletion strains, locus YGR078C, strain PAC10, hits give low values
[8] = S. cerevisiae deletion strains, locus YHR030C, strain SLT2, hits give low values
[9] = S. cerevisiae deletion strains, locus YHR087W, strain rtc3, hits give low values
[10] = S. cerevisiae deletion strains, locus YJL187C, strain SWE1, hits give low values
[11] = S. cerevisiae deletion strains, locus YJR043C, strain POL32, hits give low values
[12] = S. cerevisiae deletion strains, locus YJR075W, strain HOC1, hits give low values
[13] = S. cerevisiae deletion strains, locus YKL190W, strain CNB1, hits give low values
[14] = S. cerevisiae deletion strains, locus YLR039C, strain RIC1, hits give low values
[15] = S. cerevisiae deletion strains, locus YLR058C, strain SHM2 (second series), hits give low values
[16] = S. cerevisiae deletion strains, locus YLR085C, strain ARP6, hits give low values
[17] = S. cerevisiae deletion strains, locus YLR262C, strain YPT6, hits give low values
[18] = S. cerevisiae deletion strains, locus YML094W, strain GIM5, hits give low values
[19] = S. cerevisiae deletion strains, locus YMR219W, strain ESC1, hits give low values
[20] = S. cerevisiae deletion strains, locus YMR263W, strain SAP30, hits give low values
[21] = S. cerevisiae deletion strains, locus YNL153C, strain GIM3, hits give low values
[22] = S. cerevisiae deletion strains, locus YNL298W, strain CLA4 (second series), hits give low values
[23] = S. cerevisiae deletion strains, locus YNL322C, strain KRE1, hits give low values
[24] = S. cerevisiae deletion strains, locus YNR030W, strain Alg12, hits give low values
[25] = S. cerevisiae deletion strains, locus YPL055C, strain LGE1, hits give low values
[26] = S. cerevisiae deletion strains, locus YPL241C, strain CIN2, hits give low values
[27] = S. cerevisiae deletion strains, locus YPR135W, strain CTF4, hits give low values
[28] = S. cerevisiae strains, strain wild type, hits give low values
[29] = S. cerevisiae deletion strains, locus YMR307W, strain GAS1, hits give low values
[30] = S. cerevisiae deletion strains, locus YOL006C, strain TOP1, hits give low values
[31] = S. cerevisiae deletion strains, locus YNL128W, strain TEP1, hits give low values

Measured: normalized growth

O=S(=O)(c1ccc(Cl)c(Cl)c1)N1CCN(c2ccc(C(F)(F)F)cn2)CC1
inactive: [1] 1 | [2] 1.01 | [3] 1.05 | [4] 1.05 | [5] 1.02 | [6] 0.998 | [7] 1.05 | [8] 1.09 | [9] 1.02 | [10] 1.03 | [11] 1.03 | [12] 1.06 | [13] 1.02 | [14] 1 | [15] 1.02 | [17] 1 | [18] 1.04 | [19] 1.01 | [20] 1.04 | [21] 1.04 | [22] 1.04 | [23] 1.01 | [24] 1.04 | [25] 1.07 | [26] 1.11 | [27] 0.99 | [28] 1.01
active: [16] 1.35 [resistant]

Cc1oc(-c2ccccc2)cc1C(=O)N1CCN(c2ccc(C(F)(F)F)cn2)CC1
inactive: [2] 0.961 | [3] 0.984 | [4] 1 | [5] 0.858 | [6] 0.947 | [7] 0.963 | [9] 0.935 | [10] 0.988 | [11] 0.98 | [12] 0.964 | [14] 0.876 | [15] 0.977 | [17] 0.941 | [18] 0.875 | [19] 0.975 | [20] 0.919 | [29] 0.762 | [21] 0.978 | [23] 0.984 | [30] 0.795 | [28] 0.957
active: [1] 0.86 | [8] 0.433 | [16] 0.663 | [22] 0.826 | [24] 0.823 | [25] 0.709 | [27] 0.497

COc1ccccc1N1CCN(S(=O)(=O)c2ccc(C(F)(F)F)cc2)CC1
inactive: [1] 1 | [2] 0.99 | [3] 0.985 | [4] 1.01 | [5] 0.989 | [6] 1.02 | [7] 1 | [8] 1.09 | [9] 1.03 | [10] 0.985 | [11] 0.998 | [12] 0.99 | [13] 0.965 | [14] 0.952 | [15] 0.987 | [16] 0.927 | [17] 0.962 | [18] 0.995 | [19] 0.989 | [20] 0.977 | [29] 1.04 | [21] 1 | [22] 1.01 | [23] 0.99 | [24] 1 | [30] 1.03 | [25] 0.988 | [26] 0.888 | [27] 0.983 | [28] 0.976

COC(=O)c1csc2c(C(F)(F)F)cc(N3CCN(S(=O)(=O)c4ccc(C)cc4)CC3)nc12
inactive: [1] 1.01 | [2] 1 | [4] 1 | [5] 1.05 | [6] 1.01 | [7] 1.02 | [8] 1.16 | [9] 1 | [10] 1 | [11] 1.04 | [12] 0.999 | [13] 1.01 | [14] 1.01 | [15] 1.01 | [16] 1 | [17] 1.13 | [18] 0.998 | [19] 0.995 | [20] 1.03 | [31] 1 | [22] 1.02 | [23] 1 | [24] 1.03 | [25] 0.993 | [26] 0.986 | [27] 1.11 | [28] 1.01

NCCNC(=O)c1ncsc1-c1cccc(F)c1
inactive: [1] 1.02 | S. cerevisiae deletion strains, locus YAL040C, strain CLN3, hits give low values 0.986 | S. cerevisiae deletion strains, locus YCL061C, strain MRC1 (second series), hits give low values 0.991 | S. cerevisiae deletion strains, locus YDR363W, strain ESC2, hits give low values 1.02 | S. cerevisiae deletion strains, locus YER002W, strain NOP16, hits give low values 1 | [7] 0.989 | [12] 1.01 | [29] 1 | [31] 0.99 | [21] 0.983 | S. cerevisiae deletion strains, locus YNL175C, strain NOP13, hits give low values 0.984 | S. cerevisiae deletion strains, locus YNL197C, strain WHI3, hits give low values 0.989 | S. cerevisiae deletion strains, locus YNL224C, strain SQS1, hits give low values 0.996 | S. cerevisiae deletion strains, locus YOR083W, strain WHI5 (second series), hits give low values 0.974
